About 20 (2%) of roughly 1,200 compounds were called active. Not shown: some 23% with an inconclusive outcome. The full list was thinned out, with actives kept by preference. Unmarked numbers belong to inactive results. Calls follow the shape of the dose curve; as a rule, active = well fitted inhibition curve with a large enough effect; inconclusive = small, poorly fitted or top-dose-only effect; inactive = no such curve, though single readings can be large or run the other way.
target: Transcriptional regulator ERG (Homo sapiens) (UniProt P11308); experiment: qHTS for Small Molecule Inhibitors of the ERG Ets/DNA interaction: HTRF assay against cherry picks; conditions: His-ERG Ets domain with biotin-DNA; series mostly up to 154 µM; activity change, negative = inhibition: at the top concentration
Sequence (P11308 whole entry, looked up, the tested form may be a part): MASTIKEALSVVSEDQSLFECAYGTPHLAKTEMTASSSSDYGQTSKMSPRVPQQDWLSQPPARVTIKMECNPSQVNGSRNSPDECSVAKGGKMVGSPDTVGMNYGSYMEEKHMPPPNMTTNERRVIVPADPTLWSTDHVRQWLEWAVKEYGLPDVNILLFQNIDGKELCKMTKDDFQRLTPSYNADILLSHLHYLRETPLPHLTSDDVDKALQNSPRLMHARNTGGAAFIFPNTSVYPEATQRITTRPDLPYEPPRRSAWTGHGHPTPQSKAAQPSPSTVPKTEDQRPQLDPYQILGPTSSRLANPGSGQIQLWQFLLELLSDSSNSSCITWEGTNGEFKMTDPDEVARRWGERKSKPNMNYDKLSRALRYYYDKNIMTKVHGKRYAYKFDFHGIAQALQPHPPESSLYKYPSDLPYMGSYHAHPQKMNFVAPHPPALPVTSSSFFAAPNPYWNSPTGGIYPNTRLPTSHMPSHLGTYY
From the text: The Ets family of proteins is a family of ~30 conserved transcription factors defined by the presence of an ~85 amino acid domain referred to as the Ets domain, which mediates sequence-specific DNA binding to a core DNA element GGAA/T.The Ets family member ERG has been linked to several neoplasms. […] More extensive studies of the effects of over-expression of ERG in prostate cells have recently been carried out and have shown that over-expression of ERG results in increased invasion. […] We will carry out a high throughout screen to identify inhibitors of the interaction between ERG and DNA using a fluorescence polarization (FP) assay with a His-tagged ERG Ets domain and fluorescently-labeled DNA probes to develop small molecule inhibitors of this interaction as probes to test this hypothesis and lay the groundwork for the development of targeted therapies against ERG. This is the counterscreen against the cherry picks. NIH Molecular Libraries Probe Production Network [MLPCN] NIH Chemical Genomics Center [NCGC] Grant: NS066464 PI Name: John Bushweller, University of Virgina
2 ul of protein solution (200 nM ERG domain in 300mM KCl, 50mM Tris-HCl, 1mM EDTA, 1mM DTT, pH 7.5); 20 nl Control plate and compound library plate; 2 ul of 200 nM biotin-DNA; incubate for 10 min at RT; 1 ul of anti-His antibody conjugated to the long-life fluorescent cryptate donner […] (5ng/ul) and streptavidin conjugated to the acceptor compound […] (0.2 ng/ul) mix; incubate 10 min and measure FRET (Excitation = 320 nm, Emission = 615, 665 nm).
Potency is read from the fitted curve at half-maximal effect.

| Compound | Potency | activity change, negative = inhibition |
| --- | --- | --- |
| Nc1ccc2nonc2c1[N+](=O)[O-] | 50.1 µM (active) | – |
| C=C1C2C[C@@]3([C@@H]1O)[C@@H](C[C@@H]2O)[C@@]12C4[C@@H]3C[C@@H]1[C@@](C)(CC[C@@H]2O)CN4CC | – | -25.6% |
| CC(=O)C1(c2ccccc2)CCN(C(=O)C2CCC(=O)N(CCc3cccc(F)c3)C2)CC1 (stereo not given) | – | -19.4% |
| C[N+]1(C)[C@@H]2CC[C@H]1CC(OC(=O)C(CO)c1ccccc1)C2 (stereo not given in full) | – | -26.6% |
| CN1[C@@H]2CCC[C@H]1CC(=O)C2 | – | -23.7% |

From PubChem BioAssay AID651804 (National Center for Advancing Translational Sciences (NCATS), 2012)
